The supplement of paper PMC7695840

Experiments:
[1] = tested on: Staphylococcus aureus MW2 delta-mecA (mecA-); assay: normalized GFP fluorescence (growth of mecA- strain) (fraction of control range); higher = more growth of mecA- strain; settings: compound concentration: 150 uM; cefoxitin: subinhibitory; fluorescent label: GFP
Method in brief: (§1)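 Single-replicate 1536-well plates carried 150 μM compound (1.5% DMSO), onto which 5 µL/well of a 1:1 mix of pre-induced S. aureus MW2 cells was dispensed: gene-carrying cells tagged with DsRed and deletion cells tagged with GFP, in LB with a subinhibitory antibiotic dose set daily. Incubation ran 20 h at 37 °C, 90% humidity, unshaken, followed by DsRed (540/590) and GFP (485/520) reads. Per-plate scaling of each channel used single-strain control medians, and plates with high untreated ratios and rows with DsRed/GFP >10 were excluded.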

[2] = tested on: Staphylococcus aureus MW2 (mecA+); assay: normalized DsRed fluorescence (growth of mecA+ strain) (fraction of control range); higher = more growth of mecA+ strain; settings: compound concentration: 150 uM; cefoxitin: subinhibitory; fluorescent label: DsRed
Method in brief: as §1

Row | SMILES | normalized GFP fluorescence [1] | normalized DsRed fluorescence [2]
1 | COc1ccc(CCN(C)CCCC(C#N)(c2ccc(OC)c(OC)c2)C(C)C)cc1OC (configuration not stated) | 0.734 | 0.717
2 | CC1CCC(NC(=O)N(CCCl)N=O)CC1 (configuration not stated) | 0.55 | 0.439
3 | NC(=O)C1(N2CCCCC2)CCN(CCCC(=O)c2ccc(F)cc2)CC1 | 0.529 | 0.733
4 | CCN(Cc1ccncc1)C(=O)C(CO)c1ccccc1 (configuration not stated) | 0.402 | 0.607
5 | CO[C@H]1C(=O)[C@]2(C)[C@@H](OC)C[C@H]3OC[C@@]3(OC(C)=O)[C@H]2[C@H](OC(=O)c2ccccc2)[C@]2(O)C[C@H](OC(=O)[C@H](O)[C@@H](NC(=O)OC(C)(C)C)c3ccccc3)C(C)=C1C2(C)C [Cabazitaxel (Jevtana)] | 0.256 | 1.24
6 | CC12CC3CC(C)(C1)CC(N)(C3)C2 | 0.384 | 0.672
7 | C[C@H]1O[C@@H](O[C@H]2[C@@H](O)C[C@H](O[C@H]3[C@@H](O)C[C@H](O[C@H]4CC[C@@]5(C)[C@H](CC[C@@H]6[C@@H]5CC[C@]5(C)[C@@H](C7=CC(=O)OC7)CC[C@]65O)C4)O[C@@H]3C)O[C@@H]2C)C[C@H](O)[C@@H]1O | 0.212 | 0.724
8 | C=C[C@H]1CN2CC[C@H]1C[C@@H]2[C@@H](O)c1ccnc2ccc(OC)cc12 | 0.452 | 0.631
9 | CCc1cn([C@H]2C[C@H](O)[C@@H](CO)O2)c(=O)[nH]c1=O | 0.343 | 0.714
10 | OCc1ccccc1O | 0.351 | 0.713
11 | CCCCCCCCCC(=O)N[C@@H](Cc1c[nH]c2ccccc12)C(=O)N[C@H](CC(N)=O)C(=O)N[C@@H](CC(=O)O)C(=O)N[C@@H]1C(=O)NCC(=O)N[C@@H](CCCN)C(=O)N[C@@H](CC(=O)O)C(=O)N[C@H](C)C(=O)N[C@@H](CC(=O)O)C(=O)NCC(=O)N[C@H](CO)C(=O)N[C@@H]([C@H](C)CC(=O)O)C(=O)N[C@@H](CC(=O)c2ccccc2N)C(=O)O[C@@H]1C [Daptomycin] | 0.013 | 0.064
